Molecules are shown by their SMILES. Activity calls are given as the source filed them.

The results in this text go back to PubChem BioAssay.

One assay addresses Albumin (Bos taurus) (UniProt P02769). Nature of the assay: bovine serum albumin binders on microarray, profiling panel, artefact control for SMM control protein annotation, biochemical, small-molecule microarray, Alexa647 label, 635/667 nm fluorescence (AID 1118).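 Also: score merges 667 nm emission intensity and signal-to-noise per printed compound spot.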 The conditions noted are these: BSA-A647 binding, fluorescence 635 nm, higher = more signal.
Assay [1] in a line: small-molecule microarray binders of probe aXIP, primary screen, biochemical, NeuroSMM set, 635/667 nm fluorescence (AID 1119).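 Also: probe is the protein aXip251-270 applied at 1 µg/mL to compound-printed slides; binding of probe to printed compounds measured as 667 nm fluorescence plus signal to noise.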 The following applies: higher = more signal, called active from +8 up or from −8 down.
Assay [2] can be described thus: small-molecule binders of probe aNOTCH3, primary screen, biochemical, small-molecule microarray, 635/667 nm fluorescence (AID 1120).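 Also: probe is a biotin-tagged antibody raised against NOTCH3 rather than NOTCH3 protein; score merges spot fluorescence near 667 nm with spot signal to noise.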 The following applies: higher = more signal.
Assay [3] is described as follows: small-molecule binders of probe aNOTCH2, primary screen, biochemical, small-molecule microarray, 635/667 nm fluorescence (AID 1121).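 Also: score merges feature fluorescence read at 667 nm with its signal to noise.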 The conditions noted are these: higher = more signal.
Assay [4] addresses Carbonic anhydrase 2 (Homo sapiens) (UniProt P00918). Nature of the assay: CAII small-molecule binders, profiling panel, biochemical, small-molecule microarray, Alexa647-labelled CAII (AID 1122). The conditions noted are these: CAII-A647 binding fluorescence, higher = more signal.
The nature of assay [5]: COS7 lysate on small-molecule microarray, probe aHis, 635 nm (AID 1123).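 Also: z-score combines 667nm fluorescence intensity with signal-to-noise per printed compound spot.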 The following applies: COS7 cell lysate, fluorescence, higher = more signal.
Assay [6] in a line: compound binding in COS7 lysate, probe aLAP1, primary screen, cell lysate, small-molecule microarray (AID 1124).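 Also: lysate comes from COS7 cells expressing LAP1 and is applied at 0.3 µg/mL; score merges spot fluorescence near 667 nm with signal-to-noise over triplicate slides.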 The following applies: probe aLAP1, fluorescence, higher = more signal.
A further assay concerns Sam68 (KHDRBS1). Nature of the assay: Sam68 small-molecule binders, primary screen, biochemical, small-molecule microarray, 635 nm fluorescence (AID 1125).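 Also: score merges 667 nm channel intensity with signal to noise over triplicate slides.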 The following applies: small-molecule microarray binding, higher = more signal.
Assay [7] concerns Chordin-like protein 2 (CHRDL2). Nature of the assay: CHRDL2 small-molecule binders, primary screen, biochemical, small-molecule microarray, 635 nm fluorescence (AID 1126).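 Also: printed compound slides probed with Chrdl2 protein at 4 µg/mL for 1 h at 4 C; score merges 667 nm emission intensity with signal to noise over three replicate slides.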 The conditions noted are these: small-molecule microarray binding, fluorescence 635 nm; higher = more signal.
The target in assay [8] is Concanavalin-A (Canavalia ensiformis) (UniProt P02866). Nature of the assay: ConA small-molecule binders, primary screen, artefact control for SMM control protein annotation, biochemical, small-molecule microarray, Alexa647 label, 635 nm (AID 1127).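 Also: z combines 667 nm emission intensity with signal-to-noise across three replicate slides.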 The following applies: ConA-A647 binding fluorescence, higher = more signal.
Assay [9] in a line: anti-His antibody binders, primary screen, artefact control for SMM control protein annotation, biochemical, small-molecule microarray, 635 nm fluorescence (AID 1128).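 Also: score merges feature fluorescence with signal-to-noise for each printed compound spot.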 The conditions noted are these: anti-His Alexa647 antibody binding, higher = more signal.
Assay [10] concerns Human papillomavirus type 1a E7 protein (residues 1-88). Nature of the assay: HPV1a E7 small-molecule binders, primary screen, biochemical, small-molecule microarray, residues 1-88, 635 nm (AID 1129). The conditions noted are these: small-molecule microarray binding, fluorescence 635 nm; higher = more signal.
Assay [11] concerns the target Focal adhesion kinase 1 (Homo sapiens) (UniProt Q05397). Nature of the assay: small-molecule microarray binders of FAK, primary screen, biochemical, 635/667 nm fluorescence, BSA, DTT (AID 1130).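 Also: composite of spot emission at 667 nm and signal to noise over triplicate slides.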 The conditions noted are these: PTK2 binding, 635 nm fluorescence, higher = more signal.
For assay [12], the system named is Fibrinogen (Alexa647-labelled). Nature of the assay: fibrinogen binders on compound microarrays, profiling panel, artefact control for SMM control-protein annotation, biochemical, small-molecule microarray, 635/667 nm fluorescence (AID 1131).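 Also: z-score merges 667 nm fluorescence with per-spot signal-to-noise over triplicate slides.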 The following applies: fibrinogen-A647 binding fluorescence, higher = more signal.
Assay [13] concerns the target Follistatin (Homo sapiens) (UniProt P19883). Nature of the assay: follistatin binders on small-molecule microarrays, primary screen, biochemical, small-molecule microarray, 635/667 nm fluorescence (AID 1132). The conditions noted are these: FST binding, 635 nm fluorescence, higher = more signal.
Assay [14] addresses Fibroblast growth factor 2 (Homo sapiens) (UniProt P09038). Nature of the assay: FGF2 binders on small-molecule microarrays, primary screen, biochemical, small-molecule microarray, 635/667 nm fluorescence (AID 1133). The conditions noted are these: small-molecule microarray binding, FGF2, fluorescence 635/667; higher = more signal.
Assay [15] can be described thus: mitochondrial membrane potential change in A549 cells, profiling panel, cell-based, JC-1 fluorescence, basal, 24 h, 100 nL (AID 1138).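 Also: A549 lung adenocarcinoma cells under basal conditions with no added stimulus; test concentration not given here.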 The following applies: higher = more signal.
A further assay relates to Lefty1. Nature of the assay: Lefty1 binders on small-molecule microarrays, primary screen, biochemical, small-molecule microarray, 635/667 nm fluorescence (AID 1139). The conditions noted are these: small-molecule microarray binding, fluorescence 635/667; higher = more signal.
For assay [16], the system named is wheat germ agglutinin (Triticum aestivum), Alexa647-labelled. Nature of the assay: wheat germ agglutinin binders on compound microarrays, profiling panel, artefact control for SMM control-protein annotation, biochemical, small-molecule microarray, 635/667 nm fluorescence (AID 1140).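 Also: score merges 667 nm feature emission with signal to noise over triplicate slides.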 The following applies: WGA-A647 binding, 635 nm fluorescence, higher = more signal.

Assay [17] has as its target Luciferin 4-monooxygenase (Photinus pyralis) (UniProt P08659). Nature of the assay: firefly luciferase enzyme inhibitors, primary screen, biochemical, luminescence, purified enzyme, 2006 set (AID 1141).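 Also: cell-free assay with purified firefly luciferase at 100 ng per well in PBS; test concentration not given here.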 The following applies: SteadyGlo luminescence, 30 min, higher = more signal, called active from +8 up or from −8 down.

Focal adhesion kinase 1 (Homo sapiens), sequence (Q05397 whole entry, looked up): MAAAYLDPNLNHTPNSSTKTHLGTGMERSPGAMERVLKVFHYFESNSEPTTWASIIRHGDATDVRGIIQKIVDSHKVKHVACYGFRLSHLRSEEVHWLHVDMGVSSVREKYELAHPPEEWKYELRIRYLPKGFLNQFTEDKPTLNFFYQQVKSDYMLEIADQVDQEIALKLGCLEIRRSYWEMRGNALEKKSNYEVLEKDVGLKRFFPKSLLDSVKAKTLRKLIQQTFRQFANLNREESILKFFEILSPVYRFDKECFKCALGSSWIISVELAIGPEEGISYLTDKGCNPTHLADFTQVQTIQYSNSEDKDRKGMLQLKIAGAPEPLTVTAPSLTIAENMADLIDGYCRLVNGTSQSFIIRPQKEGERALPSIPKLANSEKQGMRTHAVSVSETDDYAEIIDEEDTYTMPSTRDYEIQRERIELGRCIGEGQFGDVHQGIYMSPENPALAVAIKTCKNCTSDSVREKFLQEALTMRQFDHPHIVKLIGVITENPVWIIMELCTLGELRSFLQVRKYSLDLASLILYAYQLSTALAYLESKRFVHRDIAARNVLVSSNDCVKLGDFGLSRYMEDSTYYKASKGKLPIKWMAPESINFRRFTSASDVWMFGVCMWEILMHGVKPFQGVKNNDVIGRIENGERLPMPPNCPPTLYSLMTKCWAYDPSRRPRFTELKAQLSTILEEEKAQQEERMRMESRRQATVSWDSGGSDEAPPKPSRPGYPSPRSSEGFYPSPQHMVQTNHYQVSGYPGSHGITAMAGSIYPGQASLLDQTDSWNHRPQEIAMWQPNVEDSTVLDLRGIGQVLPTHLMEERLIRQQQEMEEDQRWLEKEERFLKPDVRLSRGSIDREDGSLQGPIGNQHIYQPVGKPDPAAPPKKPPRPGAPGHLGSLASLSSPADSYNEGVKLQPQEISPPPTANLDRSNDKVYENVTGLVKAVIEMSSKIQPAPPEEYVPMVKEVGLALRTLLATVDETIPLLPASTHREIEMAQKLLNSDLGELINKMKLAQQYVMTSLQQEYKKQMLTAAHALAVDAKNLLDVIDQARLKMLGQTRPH
Albumin (Bos taurus), sequence (P02769 whole entry, looked up): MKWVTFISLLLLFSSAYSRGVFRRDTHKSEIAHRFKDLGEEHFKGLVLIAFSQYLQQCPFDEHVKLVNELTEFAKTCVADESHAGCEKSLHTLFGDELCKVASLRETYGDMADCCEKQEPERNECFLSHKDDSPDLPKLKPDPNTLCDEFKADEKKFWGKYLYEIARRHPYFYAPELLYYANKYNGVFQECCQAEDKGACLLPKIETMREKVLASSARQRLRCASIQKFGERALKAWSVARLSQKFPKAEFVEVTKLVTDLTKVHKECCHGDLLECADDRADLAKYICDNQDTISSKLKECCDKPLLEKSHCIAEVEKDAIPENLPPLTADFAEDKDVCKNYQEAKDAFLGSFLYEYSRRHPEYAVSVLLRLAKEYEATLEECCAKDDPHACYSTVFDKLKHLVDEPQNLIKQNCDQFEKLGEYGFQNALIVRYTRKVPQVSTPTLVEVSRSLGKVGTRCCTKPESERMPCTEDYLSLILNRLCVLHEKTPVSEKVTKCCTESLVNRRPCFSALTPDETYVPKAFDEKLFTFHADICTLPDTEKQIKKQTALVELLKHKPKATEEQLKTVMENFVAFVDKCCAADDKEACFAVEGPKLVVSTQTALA
Concanavalin-A (Canavalia ensiformis), sequence (P02866 whole entry, looked up): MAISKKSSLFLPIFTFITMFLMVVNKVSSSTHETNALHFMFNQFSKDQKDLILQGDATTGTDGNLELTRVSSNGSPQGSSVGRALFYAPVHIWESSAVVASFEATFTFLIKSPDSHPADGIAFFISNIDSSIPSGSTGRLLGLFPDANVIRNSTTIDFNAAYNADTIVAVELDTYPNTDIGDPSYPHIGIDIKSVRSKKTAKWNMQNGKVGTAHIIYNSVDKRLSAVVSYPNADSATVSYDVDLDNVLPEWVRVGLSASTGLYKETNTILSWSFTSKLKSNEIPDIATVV
Fibroblast growth factor 2 (Homo sapiens), sequence (P09038 whole entry, looked up): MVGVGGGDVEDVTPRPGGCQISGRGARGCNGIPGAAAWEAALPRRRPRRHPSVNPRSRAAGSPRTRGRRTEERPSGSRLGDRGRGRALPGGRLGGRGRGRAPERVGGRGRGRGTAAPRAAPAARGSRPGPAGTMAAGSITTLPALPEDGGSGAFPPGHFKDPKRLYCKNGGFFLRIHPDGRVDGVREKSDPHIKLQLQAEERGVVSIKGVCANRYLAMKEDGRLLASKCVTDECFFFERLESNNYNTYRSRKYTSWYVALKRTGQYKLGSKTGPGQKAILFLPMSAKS
Luciferin 4-monooxygenase (Photinus pyralis), sequence (P08659 whole entry, looked up): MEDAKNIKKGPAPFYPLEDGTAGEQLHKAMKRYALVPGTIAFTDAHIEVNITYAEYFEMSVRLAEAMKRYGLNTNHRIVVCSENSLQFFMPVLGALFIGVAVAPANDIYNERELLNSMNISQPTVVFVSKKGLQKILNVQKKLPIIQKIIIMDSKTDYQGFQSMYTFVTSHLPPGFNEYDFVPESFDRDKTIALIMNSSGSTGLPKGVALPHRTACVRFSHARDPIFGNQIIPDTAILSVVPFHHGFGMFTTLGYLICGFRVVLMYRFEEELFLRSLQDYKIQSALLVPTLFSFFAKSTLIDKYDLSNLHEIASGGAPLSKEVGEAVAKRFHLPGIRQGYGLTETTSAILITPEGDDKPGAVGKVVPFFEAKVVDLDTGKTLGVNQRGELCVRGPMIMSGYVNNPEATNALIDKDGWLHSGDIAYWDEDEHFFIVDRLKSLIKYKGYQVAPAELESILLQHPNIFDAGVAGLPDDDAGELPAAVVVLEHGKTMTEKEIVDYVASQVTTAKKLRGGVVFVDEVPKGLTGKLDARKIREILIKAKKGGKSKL
Follistatin (Homo sapiens), sequence (P19883 whole entry, looked up): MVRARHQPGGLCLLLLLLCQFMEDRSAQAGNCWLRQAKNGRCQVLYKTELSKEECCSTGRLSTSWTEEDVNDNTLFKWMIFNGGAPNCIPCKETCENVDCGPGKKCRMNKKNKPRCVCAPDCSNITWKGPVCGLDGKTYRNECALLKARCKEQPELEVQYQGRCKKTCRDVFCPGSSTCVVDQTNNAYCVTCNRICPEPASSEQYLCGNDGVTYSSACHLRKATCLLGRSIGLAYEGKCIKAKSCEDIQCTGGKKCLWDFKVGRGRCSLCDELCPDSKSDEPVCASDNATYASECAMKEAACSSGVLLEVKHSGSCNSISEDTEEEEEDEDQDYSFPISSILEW

In the case of `COc1ccc([Si](C)(C)[C@@H]2[C@@H](CC(=O)N3Cc4ccccc4C[C@H]3CO)O[C@]3(C(=O)N(C)c4ccccc43)[C@H]2C)cc1`, the composite z-score in the assay with Albumin (Bos taurus) is 0.63; in [2] it was 0.215; in assay [3], 0.014; in assay [4] it was 0.723; in assay [5], 0.475; in [6], -0.0284. The composite z-score stood at 1.3 in the assay on Sam68 (KHDRBS1); 1.13 in assay [7]; 1.17 in assay [8]; 1.94 in assay [9]; 1.17 in assay [10]; 0.0712 in assay [11]. In addition, the composite z-score in [12] was 0.855; in assay [13], 1.52; in [14] it was 1.68; in the assay on Lefty1, 1.57; in assay [16], 1.02. Further, the composite Z-score in assay [1] was 1.22 (inactive). Further, the z-score in assay [15] was 0.0779; in assay [17], -0.497 (inactive).

Take `COCCOC(=O)N1C(=O)[C@@]2(c3ccccc31)[C@H](C(=O)N1CCN(c3ncccn3)CC1)[C@H]1C(=O)O[C@H](c3ccccc3)[C@H](c3ccccc3)N1[C@@H]2c1ccc(O)cc1`: the composite z-score with Albumin (Bos taurus) is 0.303; in assay [2], -0.273; in assay [3] it was -0.237; in [4] it was 0.597; in [5] it was 1.15; in [6] it was 0.421. Also, the composite z-score is 1.02 in the assay with Sam68 (KHDRBS1); 0.271 in assay [7]; 1.1 in assay [8]; 1.12 in assay [9]; 0.613 in [10]; 0.585 in [11]. In addition, the composite z-score in [12] is 0.675; in assay [13], -0.147; in assay [14], 0.173; in the assay with Lefty1, 0.0567; in assay [16] it was 0.875. Moreover, in assay [1], the composite Z-score is -0.197 (inactive). Besides, the values for the z-score in assay [15] and in [17] were -0.189 and -0.378 (inactive), respectively.

On to `CCCCCCc1nc(C2CC2)cc2c1[Si](C(C)C)(C(C)C)OC2`, for which the composite z-score was -0.858 in the assay with Albumin (Bos taurus); -0.197 in assay [2]; -0.176 in [3]; -0.513 in assay [4]; -0.535 in assay [5]; -0.0031 in assay [6]. Moreover, the composite z-score was -0.826 with Sam68 (KHDRBS1); -0.463 in [7]; -0.334 in [8]; -1.08 in assay [9]; -1.14 in [10]; -0.295 in assay [11]. In addition, the composite z-score is 0.691 in assay [12]; -0.706 in assay [13]; -0.644 in [14]; -0.568 with Lefty1; -0.222 in assay [16]. Also, the composite Z-score in assay [1] is 0.289 (inactive). In addition, the z-score in assay [15] was -1.37; in assay [17] it was 0.766 (inactive).

For `OCC1CC(c2ccccc2)=NO1` (stereo not given), the composite z-score with Albumin (Bos taurus) is -0.558; in assay [2] it was -0.185; in assay [3], -0.124; in assay [4] it was -0.179; in assay [5] it was -0.53; in [6], -0.437. The composite z-score with Sam68 (KHDRBS1) is -0.424; in assay [7] it was 0.843; in assay [8], -0.36; in assay [9] it was 0.702; in assay [10], -0.0937; in assay [11] it was -0.219. The composite z-score in assay [12] is -0.327; in assay [13], 0.5; in assay [14] it was 0.774; in the assay on Lefty1, -0.0193; in [16] it was -0.239. The composite Z-score in [1] is -0.228 (inactive). In addition, the z-score in assay [15] was 0.875; in assay [17], -1.4 (inactive).

In the case of `CN(C)CCCCNC(=O)[C@@H]1C[C@@H]2C(=O)N[C@@H](Cc3ccccc3)C(=O)N2[C@@H]1c1cccc(OCCO)c1`, the composite z-score was -0.0493 with Albumin (Bos taurus); -0.239 in [2]; -0.153 in [3]; 0.74 in [4]; 2.59 in [5]; 1.11 in assay [6]. The composite z-score with Sam68 (KHDRBS1) was 1.06; in assay [7], 1.08; in [8] it was 1.07; in assay [9] it was 2.09; in [10], 0.579; in assay [11] it was -0.0323. Besides, the composite z-score in assay [12] turned out to be 0.513; in [13], 1.33; in assay [14] it was 1.75; in the assay with Lefty1, 1.65; in [16] it was 0.645. Further, the composite Z-score in assay [1] is 1.1 (inactive). In addition, the figures for the z-score in assay [15] and in [17] were 1.53 and -2.68 (inactive), respectively.
